The results in this text go back to PubChem BioAssay (NCI).

Compounds without any hit were thinned out: in the full panel of roughly 83,000, 20% have a hit.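 Values shown are percent growth following 48 h exposure of cells in 96-well plates to a single concentration of compound; below 10 was considered active.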 Unmarked numbers belong to inactive results. Calls of active or inactive are those of the source.

Among the test systems are HCT-15 colon; HT29 colon; SNB-75 CNS; SNB-19 CNS; U251 CNS; PC-3 prostate; SK-MEL-5 melanoma; UACC-62 melanoma; LOX IMVI melanoma; SK-MEL-28 melanoma; SK-MEL-2 melanoma; EKVX NSCLC; SN12C renal; UO-31 renal; TK-10 renal; ACHN renal; CAKI-1 renal; CCRF-CEM leukemia; MOLT-4 leukemia.
Holding throughout (test): NCI-60 one-dose screen, 48 h (100 = growth as untreated, 0 = no growth, -100 = all killed)
Holding throughout (details): 10 µM unless noted

With `CCCCCCCCCCCCCCCC[N+]1(C)CCN(SN2CC[N+](C)(CCCCCCCCCCCCCCCC)CC2)CC1`, the growth with HCT-15 colon was 54.2%; in the test with HT29 colon, 19.7%; in the test with SNB-75 CNS, 50.3%; with SNB-19 CNS, 29.3%; in the test on U251 CNS it was 23.2%; with PC-3 prostate it was 33%. Besides, the growth was 95.4% in the test with SK-MEL-5 melanoma; 72.8% with UACC-62 melanoma; 34.1% with LOX IMVI melanoma; 98.4% with SK-MEL-28 melanoma; 95.9% with SK-MEL-2 melanoma; 82.3% in the test on EKVX NSCLC. For the same compound, the growth in the test on SN12C renal was 72.5%; in the test with UO-31 renal, 76.9%; in the test on TK-10 renal, 53.3%; in the test with ACHN renal, 66.2%; in the test on CAKI-1 renal, 43.4%; in the test on CCRF-CEM leukemia, 48.1%. In the test on MOLT-4 leukemia, the growth is 57.1%.
As to `COc1ccc(C/C(=C(\C)c2ccc(OCCN3CCCC3)cc2)c2ccc(OCCN3CCCC3)cc2)cc1`, the growth in the test on HCT-15 colon is 11.9%; in the test with HT29 colon, -58.1% (active); in the test on SNB-75 CNS, 83.2%; with SNB-19 CNS, 72.6%; in the test with U251 CNS it was -39.7% (active); in the test on PC-3 prostate, 50.9%. Also, the growth with SK-MEL-5 melanoma was -48.8% (active); in the test with UACC-62 melanoma, -55.6% (active); in the test on LOX IMVI melanoma, -92.5% (active); with SK-MEL-28 melanoma it was -86.9% (active); in the test with SK-MEL-2 melanoma it was 102%; with EKVX NSCLC it was 81.3%. Further, the growth with SN12C renal is 73.8%; in the test with UO-31 renal it was 53.4%; with TK-10 renal it was 87.3%; in the test on ACHN renal, 54.1%; with CAKI-1 renal, 80.7%; in the test on CCRF-CEM leukemia, 0.621% (active). For the same compound, in the test on MOLT-4 leukemia, the growth was -17.5% (active).
Regarding `O=C(CCN1CCCC1)Nc1ccc2c(NCCCCc3ccccc3)c3ccccc3nc2c1`, the growth in the test on HCT-15 colon is 17%; with HT29 colon it was 6.39% (active); with SNB-75 CNS, 16.6%; in the test on SNB-19 CNS, -49.5% (active); with U251 CNS it was -57.8% (active); with PC-3 prostate, -56.8% (active). Besides, the growth in the test on SK-MEL-5 melanoma is -30.9% (active); in the test with UACC-62 melanoma it was 65.2%; in the test on LOX IMVI melanoma it was -89.3% (active); in the test with SK-MEL-28 melanoma, -63.4% (active); in the test on SK-MEL-2 melanoma, -7.21% (active); in the test with EKVX NSCLC it was 38.3%. For the same compound, the growth is -60.8% (active) in the test with SN12C renal; 37% with UO-31 renal; -36.5% (active) in the test with TK-10 renal; 24.8% in the test with ACHN renal; 9.94% (active) in the test with CAKI-1 renal; -25.2% (active) in the test on CCRF-CEM leukemia. Moreover, the growth in the test with MOLT-4 leukemia is -26.2% (active).
On to `O=C1OC(Cc2ccccc2)C1c1ccccc1` (configuration not stated), for which the growth in the test with HCT-15 colon was 101%; with HT29 colon it was 106%; in the test with SNB-75 CNS, 92.1%; in the test on SNB-19 CNS, 99.1%; with U251 CNS, 97.5%; in the test with PC-3 prostate, 106%. Further, the growth was 98.9% with SK-MEL-5 melanoma; 94.2% in the test on UACC-62 melanoma; 99.3% in the test with LOX IMVI melanoma; 109% with SK-MEL-28 melanoma; 102% in the test with SK-MEL-2 melanoma; 97.5% with EKVX NSCLC. In addition, the growth was 97.7% in the test on SN12C renal; 89% in the test with UO-31 renal; 89.4% with TK-10 renal; 104% with ACHN renal; 97% with CAKI-1 renal; 109% with CCRF-CEM leukemia. In the test on MOLT-4 leukemia, the growth was 101%.
Turning to `CCCCCCCCO/N=C\c1c2c(O)c3c(O)c(C)c4c(c3c1O)C(=O)C(C)(O/C=C\C(OC)C(C)C(OC(C)=O)C(C)C(O)C(C)C(O)C(C)/C=C\C=C(\C)C(=O)N2)O4` (configuration not stated), the growth is 19.1% in the test with HCT-15 colon; 2.82% (active) with HT29 colon; 36% in the test with SNB-75 CNS; 29.2% with SNB-19 CNS; 13.7% in the test with U251 CNS; 13.1% with PC-3 prostate. In addition, the growth is 17.7% in the test with SK-MEL-5 melanoma; 26.2% with UACC-62 melanoma; 30.2% with LOX IMVI melanoma; 51.5% with SK-MEL-28 melanoma; -31.4% (active) in the test with SK-MEL-2 melanoma; 22.5% with EKVX NSCLC. Also, the growth in the test on SN12C renal is 21.8%; in the test with UO-31 renal, 17.7%; in the test with TK-10 renal, 30%; in the test with ACHN renal it was 25%; in the test on CAKI-1 renal it was 13.1%; in the test with CCRF-CEM leukemia, 19.8%. Besides, in the test on MOLT-4 leukemia, the growth is 12.9%.
Take `NC1[C@H](c2c[nH]c3ccccc23)c2c([nH]c3ccccc23)[C@H]1c1c[nH]c2ccccc12` (some centres not stated): the growth with HCT-15 colon is 84.8%; with HT29 colon, 97.6%; in the test on SNB-75 CNS it was 97.2%; in the test with SNB-19 CNS, 95.2%; in the test with U251 CNS, 100%; in the test with PC-3 prostate it was 78.3%. In addition, the growth in the test on SK-MEL-5 melanoma was 85.2%; with UACC-62 melanoma, 72.5%; in the test on LOX IMVI melanoma, 90.1%; in the test with SK-MEL-28 melanoma it was 103%; with SK-MEL-2 melanoma, 98.2%; with EKVX NSCLC, 85.1%. The growth is 88.9% in the test with SN12C renal; 80.2% with UO-31 renal; 119% in the test with TK-10 renal; 88% in the test on ACHN renal; 84.8% in the test on CAKI-1 renal; 94.5% in the test with CCRF-CEM leukemia. Besides, the growth in the test with MOLT-4 leukemia was 80.6%.
Consider `Cc1ccc(-c2[nH][nH]c(=O)c2-c2nc3ccccc3s2)cc1`, for which the growth in the test on HCT-15 colon was 99.1%; in the test with HT29 colon, 104%; with SNB-75 CNS, 79.4%; in the test with SNB-19 CNS it was 97.9%; with U251 CNS it was 103%; with PC-3 prostate, 96.9%. For the same compound, the growth is 102% with SK-MEL-5 melanoma; 95.9% with UACC-62 melanoma; 95.7% with LOX IMVI melanoma; 111% in the test with SK-MEL-28 melanoma; 108% in the test with SK-MEL-2 melanoma; 97.4% with EKVX NSCLC. Besides, the growth with SN12C renal was 98.7%; in the test with UO-31 renal it was 78.7%; in the test on TK-10 renal, 107%; in the test on ACHN renal, 97.3%; with CAKI-1 renal, 88.7%; in the test on CCRF-CEM leukemia, 93.3%. Further, in the test with MOLT-4 leukemia, the growth was 100%.
`CCCCCCCCOc1ccc(/C=N/Nc2cc(C)nc3ccc(Br)cc23)cc1`: the growth with HCT-15 colon is 21%; in the test with HT29 colon, 11.9%; in the test on SNB-75 CNS, 20%; in the test with SNB-19 CNS it was 76.1%; in the test with U251 CNS, 16.5%; in the test with PC-3 prostate, 60.8%. Also, the growth was 76.9% in the test with SK-MEL-5 melanoma; 92.7% in the test with UACC-62 melanoma; 22.4% in the test with LOX IMVI melanoma; 80.9% with SK-MEL-28 melanoma; 96.2% in the test with SK-MEL-2 melanoma; 85% with EKVX NSCLC. Moreover, the growth in the test with SN12C renal was 68.2%; in the test on UO-31 renal it was 64.7%; in the test on TK-10 renal, 90.3%; in the test with ACHN renal, 52.1%; with CAKI-1 renal, 84.1%; in the test on CCRF-CEM leukemia, 7.66% (active). In addition, in the test with MOLT-4 leukemia, the growth is 58%.
